In all, about 33,000 sequences were measured (“E-score (-0.5 to 0.5)”: median about -0.016, highest 2% from about 0.32 on). Only a selection was taken, and the highest values are over-represented in it overall.

The assay deals with T1, Stp1 (UniProt B3LFK1).
T1 sequence: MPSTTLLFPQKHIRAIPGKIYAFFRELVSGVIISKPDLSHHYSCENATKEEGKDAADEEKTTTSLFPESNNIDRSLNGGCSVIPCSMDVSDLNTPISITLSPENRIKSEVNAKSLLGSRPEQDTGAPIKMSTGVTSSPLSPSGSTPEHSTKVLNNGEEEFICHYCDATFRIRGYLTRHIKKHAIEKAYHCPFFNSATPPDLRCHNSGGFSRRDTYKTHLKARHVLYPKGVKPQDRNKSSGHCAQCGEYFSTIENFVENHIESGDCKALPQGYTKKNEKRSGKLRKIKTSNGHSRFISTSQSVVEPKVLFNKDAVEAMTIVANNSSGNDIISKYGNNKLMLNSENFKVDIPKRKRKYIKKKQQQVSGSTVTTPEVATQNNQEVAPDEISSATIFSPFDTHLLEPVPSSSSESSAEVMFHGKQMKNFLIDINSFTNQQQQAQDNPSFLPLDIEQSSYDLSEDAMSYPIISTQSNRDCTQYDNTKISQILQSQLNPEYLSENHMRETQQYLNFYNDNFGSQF
Kind of assay: PBM E-score (8-mer binding enrichment) (E-score (-0.5 to 0.5)); higher = stronger / more preferred TF binding. Particulars: protein concentration: 200 nM; construct: GST-full length. The essentials: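 E-scores (a modified Wilcoxon-Mann-Whitney statistic) were assigned by the Universal PBM Analysis Suite to every ungapped eight-base word pooled with its reverse complement. The input came from universal all-10-mer Agilent arrays made double-stranded by primer extension and probed with GST-tagged yeast transcription factors at about 100-200 nM. Fluorescent anti-GST detected bound protein, and masliner normalised the scans.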
Consider CCAGCGCC, for which the “PBM E-score” value came out at 0.235. Consider AAGGCGGC, for which the “PBM E-score” value is 0.319. In the case of GCCGGCAC it was 0.273; in that of ATCTTTAG, 0.0678; in that of CCCCTTAA, -0.172. As to AAAGCGGC, the “PBM E-score” value turned out to be 0.366. Regarding CAGGCGTC, the “PBM E-score” value was determined as -0.00022. Next, AGGCTTGC: -0.31. In the case of GAGGCACC it was 0.239; in that of CGCCTCAC, 0.395; in that of GCGCCCCC, -0.129.

For the sequence GGCGCTAA, the “PBM E-score” value is 0.37. Take GGGCGACA: the “PBM E-score” value is 0.0209. In the case of CCTCTCTC, the “PBM E-score” value came to -0.339. With ATGCCGCC, the “PBM E-score” value worked out at 0.386.

GCCGGCTA: the “PBM E-score” value is 0.0397. For CGGCGGCA, the “PBM E-score” value is 0.418.

For the sequence AACGGCGA, the “PBM E-score” value was 0.452. CTAGCGCC: the “PBM E-score” value worked out at 0.16. In the case of GAAAGGCA, the “PBM E-score” value was 0.376. In the case of AGATCCTC it was -0.251. As for AGCTGCTC, the “PBM E-score” value was -0.127. Next, CCGGCGAG: 0.0395; AAAGGGGG: -0.423. Turning to AGTATAGG, the “PBM E-score” value worked out at -0.0433.

With CTGAGGTA, the “PBM E-score” value was -0.0424.

CGGCGGGA: the “PBM E-score” value is 0.207. In the case of AGGCGGAA it was 0.0802; in that of AAGTTAGG, 0.0337.

For the sequence GAAGCGGC, the “PBM E-score” value is 0.426. For AGCCTTGA, the “PBM E-score” value is -0.0777. Next, TCACCGCA: -0.0824; AATATCGT: 0.141. In the case of ATTTCCGG it was -0.0307; in that of AGGAGAAT, -0.17; in that of ATCTAAAG, -0.0363. For CAGTCGGG, the “PBM E-score” value is -0.14. As to GCCGTGTA, the “PBM E-score” value came out at 0.473. Regarding CACGGTCC, the “PBM E-score” value was found to be -0.109. Regarding CACGCGCC, the “PBM E-score” value is 0.291. In the case of TAGCGCTA it was -0.0704. With GTTGGGCA, the “PBM E-score” value came out at 0.0977. Take ATCGGCGC: the “PBM E-score” value worked out at 0.342. In the case of ACTACGGG it was -0.222; in that of GGAGGCAC, 0.148. As to CTCACCCC, the “PBM E-score” value was 0.0927. AGTCGCCC: the “PBM E-score” value was -0.174. As for CACCGACA, the “PBM E-score” value is 0.0706. On to TGCCGCCA, for which the “PBM E-score” value amounted to 0.229. As for GACGCGCA, the “PBM E-score” value was -0.105. In the case of GCCCTAGA, the “PBM E-score” value was determined as -0.0515. Take GTGGCATA: the “PBM E-score” value was determined as 0.0347. In the case of AGGCACGC, the “PBM E-score” value is 0.209. Take CAGGGGGG: the “PBM E-score” value turned out to be -0.469. Next, ATACGGCA: 0.483.

CGTCACGA: the “PBM E-score” value is 0.0354.

Take CGCCACAG: the “PBM E-score” value worked out at -0.0135. Next, AGCCGTAG: 0.392; AACTTCAT: 0.092. Take CGGCATGC: the “PBM E-score” value stood at 0.338. On to CTGAAGGC, for which the “PBM E-score” value was -0.14. With ATAGGGAC, the “PBM E-score” value was -0.211. Turning to CCACCCGG, the “PBM E-score” value was -0.218.

In the case of ATTTCAAA, the “PBM E-score” value was 0.134. Next, GGAGCACC: -0.188; GAAGGTAC: -0.11. In the case of CGAGCCTA it was -0.0212; in that of AAGTGCCC, 0.079. Next, GAATAGTC: -0.205; CAGGTTGA: -0.216; ACTGGTCA: -0.105.

As to CACAATGC, the “PBM E-score” value is 0.00061. In the case of GAGTACGA it was 0.0292; in that of CGGCTCTA, 0.425. For the sequence GCGTCTAC, the “PBM E-score” value is -0.155. For the sequence CTGGAAAG, the “PBM E-score” value was found to be -0.15. Take ACGGCGCA: the “PBM E-score” value was determined as 0.482. In the case of ACGGCGAC it was 0.467; in that of TGGGCACA, 0.135; in that of GCGCGCGC, 0.396. Next, CCGCGCGA: 0.314. On to AGGGGCGC, for which the “PBM E-score” value was 0.232. Next, AGCTGCGA: -0.129. For the sequence ACTGTCCT, the “PBM E-score” value turned out to be -0.097. Turning to ATTGTGCA, the “PBM E-score” value came out at 0.162. Next, CGGCGTGC: 0.316.

These data come from the supplement of paper PMC3334620.
